Screening data as filed in PubChem.
Many of the other results were omitted from the sample, so hits are more common in it than they were.
Giardia FBPA inh: qHTS Assay for Inhibitors of Fructose-1,6-bisphosphate Aldolase from Giardia Lamblia | A8B2U2 | purified Giardia FBPA | Potency, µM (series often up to 59.6 µM), for the others: top-dose activity, negative = inhibition, most hits filed as inhibitors | 290,000 tested, 0.71% active; further: potency means the concentration at half of the fitted maximal effect; on the % scale 0 is the no-effect control and ±100 the full control effect; nearly all actives have a fitted effect of over 55% in size
Target sequence (A8B2U2 whole entry, looked up): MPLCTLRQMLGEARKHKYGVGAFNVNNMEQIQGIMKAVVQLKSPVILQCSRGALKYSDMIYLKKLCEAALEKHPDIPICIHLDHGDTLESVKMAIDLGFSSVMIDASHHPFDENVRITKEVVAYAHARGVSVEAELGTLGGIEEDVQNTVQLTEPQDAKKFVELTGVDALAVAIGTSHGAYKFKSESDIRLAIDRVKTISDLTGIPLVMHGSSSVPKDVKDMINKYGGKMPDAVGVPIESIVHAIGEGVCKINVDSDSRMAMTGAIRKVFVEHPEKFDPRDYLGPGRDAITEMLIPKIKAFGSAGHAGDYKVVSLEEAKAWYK
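Giardia FBPA (40 nM reagent) was preincubated 10 min at RT with compound (up to 57.5 uM final), then substrate plus GAPDH/TPI/NAD/arsenate coupling system with diaphorase/resazurin was added; resorufin fluorescence (525/598 nm) was read after 20 min.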
Tb PYK inh: qHTS of Trypanosoma Brucei Inhibitors; Potency, µM (titrated, usually from 76.8 µM), for the others: at the highest dose activity, negative = inhibition, actives largely listed as inhibitors; AID 624173, 2012; 410,000 tested, 0.12% active; TbPYK enzyme, Kinase-Glo Plus ATP luminescence, 45 min; further: potency means the concentration at half of the fitted maximal effect; on the % scale 0 is the no-effect control and ±100 the full control effect; nearly all actives have a fitted effect of over 50% in size
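Enzyme and substrate buffer are dispensed first and compound is pin-transferred. ADP at 130 uM final then starts the reaction, which runs 45 min at room temperature. Detection reagent is added for 10 min before luminescence is imaged.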
Shiga toxin inh: A qHTS for Small Molecule Inhibitors of Shiga Toxin; 290,000 tested, 9.2% active; AID 2315, 2010; Vero cells, Shiga toxin protein synthesis inhibition reporter; inhibition, % at 38.7 µM; in the data active means inhibition mostly above about 28%, no sharp cut-off; inactive means mostly below about 43%; further: 0% is about no effect
Cycloheximide cs: Cycloheximide Counterscreen for Small Molecule Inhibitors of Shiga Toxin; AID 2314, 2010; max response, %; cell reporter, cycloheximide protein synthesis inhibition counterscreen; 300,000 tested, 12% active; in the data active means max response mostly above about 13%, no sharp cut-off; inactive means mostly below about 14%; further: read at 38.3 µM for the half of the compounds with a filed dose; 0% is about no effect
LmPK inhibitor: qHTS Assay for Inhibitors of Leishmania Mexicana Pyruvate Kinase (LmPK); Q27686; purified LmPK, Kinase-Glo ATP luminescence, 1 h; Potency, µM (top dose mostly 57.5 µM), for the others: top-dose activity change, negative = inhibition, actives largely listed as inhibitors; 290,000 tested, 0.37% active; further: potency means the concentration at half of the fitted maximal effect; on the % scale 0 is the no-effect control and ±100 the full control effect
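Pyruvate kinase activity monitored as ATP production (luciferase luminescence). Conditions: 0.1 nM enzyme, 0.5 mM PEP, 0.1 mM ADP, 1 h, RT; normalized against uninhibited and no-enzyme wells.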
Sm TGR inh: qHTS Assay for the Inhibitors of Schistosoma Mansoni Peroxiredoxins | Schistosoma mansoni thioredoxin glutathione reductase (TGR), Q962Y6 | purified TGR, DTNB reduction, TNB absorbance 405 nm | Potency, µM (series often up to 114 µM), inactives show at the top dose activity change, negative = inhibition, usual class: inhibitors | 360,000 tested, 3% active; further: potency means the concentration at half of the fitted maximal effect; on the % scale 0 is the no-effect control and ±100 the full control effect; nearly all actives have a fitted effect of over 60% in size
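TGR 20 nM + NADPH 100 uM (dispensed conc.), cpd preinc 15 min RT; start with NADPH (500 uM addition) then DTNB (15 mM addition). Kinetic TNB absorbance, 405 nm filter. Four-parameter Hill fit across titration.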
Numbers without * were called inactive; ? = inconclusive; . = not tested or not shown; + = active, no number; [ ] = another dose, or the depositor's remark. Unless noted, the call rests on the fitted dose curve; in most records, active means well fitted curve in the direction sought with a large enough effect; inconclusive means small, poorly fitted or top-dose-only effect, or another doubt; inactive means no such curve, though single readings can be large; an effect the other way counts as inactive or inconclusive.

SMILES	Giardia FBPA inh	Tb PYK inh	Shiga toxin inh	Cycloheximide cs	LmPK inhibitor	Sm TGR inh
O=C(N/N=C/c1ccc(Br)o1)c1cccnc1	3%	-3%	0	7	-1%	8%
Cc1cc(=O)[nH]c2nnc(SCc3cccc(C(F)(F)F)c3)n12	.	6%	.	.	.	0%
CC1=NN(c2ccccc2)C(=O)/C1=C/c1ccc[nH]1	-1%	-2%	78*	21*	1%	-2%
O=C(c1cc(-c2cccc(Cl)c2)on1)N1CCCCC1	.	-4%	.	.	.	1%
Cc1ccc(C(=O)NCC(=O)OCC(=O)NCC(F)(F)F)cc1	-3%	1%	-5	18*	-3%	9%
O=C(Cc1ccccc1)Nc1sc2c(c1C(=O)Nc1ccc(Cl)cc1)CCOC2	.	.	10	3	.	.
CNC(=S)N/N=C/c1cccc(OCc2ccccc2F)c1	-12%	-2%	52*	27*	-11%	-5%
O=[N+]([O-])c1cc(-c2nnc(-c3ccccc3)o2)ccc1Oc1ccc(Cl)cc1	6%	-1%	61*	32*	-5%	-2%
O=C1C(=O)N(C2CCN(C(=O)c3cccc(Cl)c3)CC2)CCN1Cc1ccc(F)cc1	.	2%	.	.	.	1%
Cc1ccnc(SC2CC(=O)N(c3ccc([N+](=O)[O-])cc3)C2=O)n1 (stereo not drawn)	-8%	0%	6	-1	-2%	22µM*
Cc1ccc(-c2cc(C(=O)NC3=NCCS3)c3cc(Br)ccc3n2)o1	11%	.	-9	-2	?	2.8µM*
C=CCNc1oc(-c2cccs2)nc1S(=O)(=O)c1ccccc1	-2%	0%	-10	9	0%	0%
Cc1ccc(OCCNC(=O)c2ccccc2F)cc1	9%	5%	40*	21*	1%	6%
CCNC(=O)c1cnc2sc(N3CCCCCC3)nn2c1=O	.	-1%	.	.	.	3%
Cc1ccccc1C(=O)NCC(c1cccnc1)N1CCc2ccccc21 (stereo not drawn)	.	-18%	.	.	.	3%
N#Cc1ccc(CSc2nc(N)cc(N)n2)cc1	-10%	-21%	13	7.9*	-2%	-10%
CCCc1nc2sc3c(c2c(=O)n1NC(=O)c1ccco1)CC(C)(C)OC3	7%	4%	-5	-3	1%	11µM*
O=C(NC(=S)NC1CCCCCCCCCCC1)c1cccnc1	4%	1%	-14	1	6%	9%
O=C(Nc1ccc(Br)c(Br)c1)C1CCCO1 (stereo not drawn)	.	1%	.	.	.	.
Cc1cc(C)nc(Nc2n[nH]c(-c3ccccc3Br)n2)n1	1%	4%	110*	48*	-13%	6%
COc1ccc(NC(=O)C/C(C)=N/NC(=O)c2cnccn2)c(OC)c1	-9%	1%	34	37*	-2%	-2%
COc1ccccc1CNC(=O)Cc1ccccc1	-2%	-8%	35*	35*	-1%	-2%
CCOC(=O)N1CCN(C(=O)c2cc3c(s2)-c2c(C)cccc2OC3)CC1	-9%	4%	-17	-1	0%	-14%
O=C(O)CCC(=O)N1CCN(S(=O)(=O)c2ccc3ccccc3c2)CC1	.	2%	-5	-6	-1%	-7%
O=c1[nH]c(-c2ccccc2)nc2sc(-c3ccccc3)cc12	3%	0%	17	22	0%	11%
SMILES	Giardia FBPA inh	Tb PYK inh	Shiga toxin inh	Cycloheximide cs	LmPK inhibitor	Sm TGR inh
COc1ccc2c(c1)CC/C(=C/c1ccccn1)C2=O	-5%	-8%	100*	55*	-14%	-3%
O=[N+]([O-])c1ccc(O)c(/C=N/Nc2ncnc3c2cnn3-c2ccccc2)c1	-23%	0%	-2	-2	-2%	1%
O=C(CC(=O)Nc1ccccc1[N+](=O)[O-])Nc1ccccc1[N+](=O)[O-]	6%	4%	-12	-1	-1%	89µM*
COC(=O)c1ccc(N2C(=O)CC(N(C)CCc3ccc(OC)c(OC)c3)C2=O)cc1 (stereo not drawn)	1%	-16%	4	-2	0%	22µM*
COc1ccc(-n2cc(C(=O)N(CCN(C)C)Cc3ccccc3)c3ccccc3c2=O)cc1	.	-1%	.	.	.	-8%
O=C(CCC(=O)c1cccs1)c1cccs1	5%	28%	34*	40*	?	39%
CCOC(=O)/C(=C/c1ccccc1)NC(=O)c1ccco1	2%	-6%	2	6	1%	14%
CCOC(=O)c1ccc(NC(=O)Cc2ccc(-n3c(CC)nc4cccnc43)cc2)cc1	.	-14%[15.4 µM]	.	.	.	-3%
CCCC(=O)O[C@]1(C(=O)CCl)[C@H](C)C[C@@H]2[C@H]3CCC4=CC(=O)C=C[C@]4(C)[C@@]3(F)C(=O)C[C@@]21C	.	3%	.	.	.	.
CCN(CC(=O)Nc1cc(Cl)ccc1C)C(=O)COc1ccccc1F	-5%	2%	-16	1	3%	-10%
CCOc1ccc(CNC(=O)c2ccc(NC(=O)N3CCSc4ncccc43)cc2)cc1OC	.	-8%[15.4 µM]	.	.	.	1%
CC1=C(C(=O)Nc2ccc(C)cc2C)C(c2ccc(O)cc2)n2nnnc2N1 (stereo not drawn)	.	1%	.	.	.	-2%
COc1ccc(NC(=O)CCN2C(=O)C3C4C=CC(C4)C3C2=O)cc1 (stereo not drawn)	3%	-8%	5	3	1%	.
CCCCCC(=O)Nc1ccc(S(=O)(=O)NC2=NCCCCC2)cc1	.	-5%	.	.	.	-1%
COc1ccc(Nc2oc(-c3ccc(COc4ccccc4C)o3)nc2C#N)cc1	.	-5%	.	.	.	0%
COc1ccc(C(=O)NC2CCSc3ccccc32)cc1 (stereo not drawn)	.	3%	35*	19*	-7%	1%
CN=C1C([N+](=O)[O-])=CC=C2C1=NC1(CCCCC1)N2O	5µM*	-13%	0	-2	-30%	?
O=C(Nc1ccc2c(c1)OCCO2)C1CC(c2ccccc2Cl)=NO1 (stereo not drawn)	1%	2%	117*	61*	-5%	13%
COc1ccccc1C(=O)Nn1cnc2ccccc2c1=O	1%	3%	49*	24*	-3%	11%
O=C(NCc1ccccc1)c1cccc(COc2cc(Cl)ccc2Cl)c1	6%	-9%	118*	41*	9%	-14%
Cc1cc(NC(=O)COc2ccccc2C)no1	1%	-9%	110*	46*	7%	19%
O=C(COC(=O)C1COc2ccccc2O1)Nc1cccc(Cl)c1 (stereo not drawn)	.	1%	.	.	.	-4%
